# Measured values from PubChem BioAssay AID504834 (National Center for Advancing Translational Sciences (NCATS), 2011).
# About 22,000 (6.9%) of roughly 320,000 compounds were called active. About 27% were inconclusive and are not listed. This is one part of a sample in which actives are shown more often than they occur. Unmarked numbers belong to inactive results. The call rests on the fitted dose curve; in most records, active means well fitted inhibition curve with a large enough effect; inconclusive means small, poorly fitted or top-dose-only effect, or another doubt; inactive means no such curve, though single readings can be large or run the other way.
# Assay: Primary qHTS for delayed death inhibitors of the malarial parasite plastid, 96 hour incubation
# Conditions: P. falciparum luciferase reporter growth; series mostly up to 28.7 µM; activity change, negative = inhibition: at the top concentration
# Summary of the method: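 Readout is luminescence from an integrated firefly luciferase in P. falciparum. Red cells, 2% hematocrit and 0.05% parasitemia final, were cultured with compound through two parasite generations (96 hours) at 37 C, 5% CO2.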
# On the % scale 0 is the no-effect control and ±100 the full control effect; potency means the concentration at half of the fitted maximal effect.
Compound,Potency,"activity change, negative = inhibition"
CC(C)(C)c1ccc(C(CC(=O)O)NS(=O)(=O)Cc2ccccc2)cc1 (stereo unspecified),–,14.4%
CCN(CC)S(=O)(=O)c1ccc(N2CCOCC2)c(NC(=O)C2COc3ccccc3O2)c1 (stereo unspecified),–,-16%
Cc1[nH]n(-c2cccc(Cl)c2)c(=O)c1-c1ccc(Cl)cc1,0.415 µM (active),–
O=C(NCCS(=O)(=O)N1CCN(c2ccc(F)cc2)CC1)c1ccc2c(c1)OCO2,–,23.3%
O=C(C1CC(=O)N(c2ccc(F)cc2)C1)N1CCN(c2ccccc2)CC1 (stereo unspecified),–,49.1%
CCN1C(=NCCc2cccnc2)N[C@@H](c2ccccc2)[C@H](C(=O)OC)[C@H]1C,7.38 µM (active),–
Cc1ccc(OCCCCN2CCCCC2)c(Br)c1,–,-19.8%
Cc1ccc(C)c(N2CCN(C(=O)CCCn3c(=O)c4cccn4c4cccnc43)CC2)c1,13.1 µM (active),–
O=C(c1ccc(Cl)cc1)N1N=C(c2ccccn2)CC1(O)C(F)(F)F (stereo unspecified),6.57 µM (active),–
Cc1ccc(NC(=O)COC(=O)C2C3CC4OC(=O)C2C4C3)cc1Cl (stereo unspecified),–,0.766%
Cn1c(=O)c2c(SCC(=O)N3CCOCC3)nc(C3CC3)nc2n(C)c1=O,–,27.7%
CC[N+](C)(CC)CCC[n+]1c(-c2ccccc2)c2cc(N)ccc2c2ccc(N)cc21,0.233 µM (active),–
CNS(=O)(=O)c1cccc(C(=O)OCC(=O)N2c3ccccc3NC(=O)C2(C)C)c1,–,-26.3%
COc1ccc(S(=O)(=O)N2CCN(C(C)C(=O)Nc3ccc(C(C)C)cc3)CC2)cc1 (stereo unspecified),–,-96.3%
COc1ccc2nc(SCC(=O)Nc3c(C)cc(C)cc3C)[nH]c2c1,–,0%
CCc1ccc(C(=O)COC(=O)c2ccco2)cc1,–,-16.8%
CCOc1ccc2nc(N(CCN(C)C)C(=O)c3ccc4ccccc4c3)sc2c1,–,-14.3%
CN(c1ccccc1)S(=O)(=O)c1ccc2[nH]c(=O)[nH]c2c1,–,11.2%
CN(C)S(=O)(=O)c1cccc(NC(=O)COC(=O)c2cc(=O)[nH]c(=O)[nH]2)c1,–,6.59%
CCc1ccc(N2CC(C(=O)Nc3ccc(S(=O)(=O)Nc4nccs4)cc3)CC2=O)cc1 (stereo unspecified),–,19.7%
Cc1ccc(C(=O)OCC(=O)NCc2cc(C)c(O)c(C)c2)cc1S(=O)(=O)N1CCCCC1,14.7 µM (active),–
O=S(=O)(O)c1nc2ccccc2n1Cc1ccc(Cl)cc1Cl,–,6.21%
CN(CC(=O)Nc1ccccc1Cl)C(=O)c1ccccc1SCC(=O)N1CCCC1,–,-6.58%
Cc1ccc(C(=O)Oc2ccc(C(=S)N3CCOCC3)cc2)cc1,–,-3.89%
Cc1cc(/C=N/Nc2ccc([N+](=O)[O-])cn2)c(C)n1-c1cccc(C(=O)O)c1,–,20.5%
COc1cccc(COC(=O)C2CCN(S(=O)(=O)c3cccs3)CC2)c1OC,–,8.27%

Compound,Potency,"activity change, negative = inhibition"
O=C(CCc1ccccc1)NCc1cccnc1,–,12.9%
CSCCC(NC(=O)c1ccccc1)C(=O)N1CCN(Cc2ccc(Cl)cc2)CC1 (stereo unspecified),1.65 µM (active),–
Cc1ccccc1N1CC(C(=O)Nc2ccc3c(c2)OCO3)CC1=O (stereo unspecified),–,11.6%
COc1ccc([C@@H]2[C@@H]3C(=O)N(C(C)(C)C)C(=O)[C@@H]3[C@]3(Cc4ccccc4)C(=O)N(c4cccc(Br)c4)C(=O)N23)cc1,1.65 µM (active),–
Cc1ccc(N2C(=O)NC(=O)C(CCc3ccncc3)(Cc3cccc(Cl)c3Cl)C2=O)cc1 (stereo unspecified),11.7 µM (active),–
CCCc1cc(C(=O)Nc2ccc(Cl)cn2)cs1,–,-17.8%
O=C(Cc1ccc(Cl)cc1)NCc1nc(-c2ccccc2)no1,–,-24.9% [at 1.15 µM]
COc1ccc(S(=O)(=O)N2CCOCC2)cc1NC(=O)Cc1coc2cc(C)ccc12,–,-11.9%
CC(CN1CCOCC1)c1ccccc1 (stereo unspecified),–,25.6%
O=C(CS(=O)(=O)c1cn(Cc2cccc(F)c2)c2ccccc12)N1CCCCC1,–,94.6%
CN(C(=O)COC(=O)CCCc1c[nH]c2ccccc12)c1c(N)n(Cc2ccccc2)c(=O)[nH]c1=O,–,2.5%
Cn1nc(C(F)(F)F)c(-c2ccc(F)cc2)c1NC(=O)CSCC(=O)O,–,4.49%
CCOC(=O)c1cccc(NC(=O)CCc2nnc3ccc(N4CCOCC4)nn23)c1,–,12.9%
O=C(/C=C/c1ccc(Cl)cc1)NCCCn1ccnc1,–,-24.8%
COc1ccc(-c2csc(N3CCN(Cc4ccc5c(c4)OCO5)CC3)n2)cc1,–,-2.39%
CSc1nc2ccccc2c(=O)n1Cc1ccc(F)cc1,–,-1.4%
COc1cccc(-c2coc3cc4oc(=O)c(CC(=O)O)c(C)c4cc23)c1,–,-4.33%
Cn1c(SCC(=O)Nc2ccc(N3CCOCC3)cc2)nnc1C(F)(F)F,–,-8.65%
C=CCn1c(SCC(=O)NCCCO)nc2sc3c(c2c1=O)CCC3,–,44.6%
Cc1ccc(S(=O)(=O)N(CC(=O)N2CCc3ccccc3C2)c2cccc(Cl)c2)cc1,8.28 µM (active),–
C=CCn1c(COc2ccccc2)nnc1SCC(=O)NCC(=O)OCC,–,4.6%
N#Cc1ccc(OCC(=O)NC(=O)NC2CCS(=O)(=O)C2)cc1 (stereo unspecified),–,2.04%
O=C(NC(Cc1ccccc1)C(=O)O)/C(=C\c1ccccc1)NC(=O)c1ccco1 (stereo unspecified),–,110%
c1ccc(-n2ncc3c(N4CCCC4)ncnc32)cc1,–,27.8%
COc1ccc(C2=NN(C(=O)CSc3nnnn3C)C(c3ccco3)C2)cc1 (stereo unspecified),–,12.9%
